PLK1 PBD inh – PLK1 (human) polo-box domain binding inhibition. Plk1 PBD binding of FITC phosphopeptide, fluorescence polarization. hit rate 2.8% among 360,000. P53350. AID 720504. Potency, µM, for the others: max response, negative = inhibition, actives largely listed as inhibitors; further: potency means the concentration at half of the fitted maximal effect; series mostly up to about 57 µM; on the % scale 0 is the no-effect control and ±100 the full control effect; nearly all actives have a fitted effect of over 65% in size
G9a inh – inhibitors of human histone lysine methyltransferase G9a. Potency, µM (series often up to 102 µM), without a hit: at the highest dose activity, negative = inhibition, actives largely listed as inhibitors. Q96KQ7. G9a H3K9 monomethylation, AlphaScreen, 2 h. hit rate 8.8% among 350,000; further: potency means the concentration at half of the fitted maximal effect; on the % scale 0 is the no-effect control and ±100 the full control effect; nearly all actives have a fitted effect of over 75% in size
Target sequence (Q96KQ7 913-1193 limits assumed): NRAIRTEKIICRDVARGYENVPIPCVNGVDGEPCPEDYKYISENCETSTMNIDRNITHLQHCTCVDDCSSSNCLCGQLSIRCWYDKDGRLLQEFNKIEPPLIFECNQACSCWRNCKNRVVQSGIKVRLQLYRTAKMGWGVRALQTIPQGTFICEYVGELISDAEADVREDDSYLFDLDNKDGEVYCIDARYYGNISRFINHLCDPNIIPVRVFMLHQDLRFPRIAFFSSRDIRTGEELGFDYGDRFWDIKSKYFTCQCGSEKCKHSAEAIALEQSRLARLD
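Readings reflect AlphaScreen signal from monomethyl-H3K9 antibody detection. HMT at 20 nM; substrate b-H3K9 500 nM; cofactor SAM 20 uM; 2 h RT reaction; compounds tested as titrations in qHTS with 15 min preincubation.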
PI5P4Ka inh – blocks human PI5P4K alpha kinase activity. P48426. PI5P4Kalpha enzyme, ADP-Glo luminescence, 60 min; hits give low values. max response, %. hit rate 1.2% among 330,000. AID 652105; active means max response of -50% or lower; inconclusive means between -30% and -50%; inactive means -30% or higher; further: value at the top dose of about 77 µM; on the % scale 0 is the no-effect control and ±100 the full control effect
Target sequence (P48426 whole entry, looked up): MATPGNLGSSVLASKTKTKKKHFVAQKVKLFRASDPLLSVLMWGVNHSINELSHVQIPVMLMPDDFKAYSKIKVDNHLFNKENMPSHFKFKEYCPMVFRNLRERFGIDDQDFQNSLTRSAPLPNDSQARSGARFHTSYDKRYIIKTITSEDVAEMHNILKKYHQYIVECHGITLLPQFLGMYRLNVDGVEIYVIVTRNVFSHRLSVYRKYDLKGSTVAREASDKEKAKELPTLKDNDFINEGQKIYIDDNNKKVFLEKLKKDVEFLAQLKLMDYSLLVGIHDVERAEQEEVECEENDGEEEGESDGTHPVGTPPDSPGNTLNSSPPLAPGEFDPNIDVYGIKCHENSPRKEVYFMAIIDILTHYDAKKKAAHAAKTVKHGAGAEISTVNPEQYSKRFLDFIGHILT
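Enzyme plus substrate dispensed, test compounds pinned in, then ATP (5 microM final) added. After 60 min at RT, ADP-Glo reagent 1 for 45 min and reagent 2 for 30 min preceded luminescence imaging.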
HP1b chromo inh – HP1-beta chromodomain-methylated histone interaction inhibition. AlphaScreen HP1-beta / biotin-H3K9me3 peptide binding. Potency, µM (doses to about 114 µM), inactives show at the top dose activity change, negative = inhibition, usual class: inhibitors. hit rate 0.56% among 390,000. AID 540317; further: potency means the concentration at half of the fitted maximal effect; nearly all actives have a fitted effect of over 70% in size
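Compound inhibition of the preformed complex between 50 nM HP1-beta and 50 nM biotinylated H3K9me3 peptide was read by AlphaScreen. Buffer was PBS pH 7.4 with 0.01% Tween-20. Incubations ran 30 min at room temperature, with 10 ug/mL donor/acceptor beads.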
BAZ2B inh – blocks human BAZ2B. Potency, µM (doses to about 114 µM), for the others: at the highest dose activity change, negative = inhibition, most hits filed as inhibitors. Q9UIF8. AlphaScreen BAZ2B-H3K14Ac peptide displacement. hit rate 4.4% among 360,000; further: potency means the concentration at half of the fitted maximal effect; on the % scale 0 is the no-effect control and ±100 the full control effect; nearly all actives have a fitted effect of over 60% in size
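AlphaScreen displacement of biotin-H3(5-23)K14Ac peptide (50 nM final) from BAZ2B (50 nM final) in PBS pH 7.4, 0.01% Tween-20; complex preformed 30 min RT, then compounds (top 110 uM) 30 min RT, beads 20 min dark.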
JMJD2A Tudor inh – blocks the human JMJD2A Tudor domain. AlphaScreen JMJD2A-Tudor / H3K4me3 peptide binding. Potency, µM (top dose mostly 114 µM), without a hit: at the top dose activity change, negative = inhibition, most hits filed as inhibitors. hit rate 4.4% among 390,000; further: potency means the concentration at half of the fitted maximal effect; on the % scale 0 is the no-effect control and ±100 the full control effect; nearly all actives have a fitted effect of over 50% in size
An asterisk follows results filed as active; ? = inconclusive; / = no result shown; ! = a repeat was not active; [ ] = remark or other dose. Most compounds without a hit are left out; they make up all but 12% or so of the library. Unless noted, the call rests on the fitted dose curve; in most records, active means well fitted curve in the direction sought with a large enough effect; inconclusive means small, poorly fitted or top-dose-only effect, or another doubt; inactive means no such curve, though single readings can be large; an effect the other way counts as inactive or inconclusive.

SMILES | PLK1 PBD inh | G9a inh | PI5P4Ka inh | HP1b chromo inh | BAZ2B inh | JMJD2A Tudor inh
CC(C)(C)c1ccc(Oc2coc3cc(OCC(=O)O)ccc3c2=O)cc1 | 0% | 6% | -13 | -18% | -3% | ?
COc1ccc(C2=CC(c3ccc(OC)c(OC)c3)NC(=S)N2)cc1 (centres undefined) | ? | 32µM* | -3 | 58% | -27% | -7%
CS(=O)(=O)N(CC(=O)Nc1ccccc1-c1ccccc1)c1ccccc1 | -11% | -3%[59 µM] | 4 | -1% | ? | -15%
O=C(CN1CCCC1)Nc1ccc(Cl)cc1C(F)(F)F | 24µM* | 6% | -18 | ? | / | ?
CCC(C(=O)Nc1ccccc1C(=O)OC)n1nc(C)c2c(C)n(-c3ccc(C)cc3)nc2c1=O (centres undefined) | / | -34%[59 µM] | / | -4% | -24% | -27%
Cc1ccccc1N=Cc1cc2c(cc1[N+](=O)[O-])OCO2 | -13% | 45µM* | -7 | -28% | ? | ?
O=C(NC1CCCC1)c1nc(-c2c(F)cccc2F)oc1-c1ccccc1 | 0% | / | 8 | / | / | /
NC(=O)NC(=O)CSc1nc(C2CCCCC2)n(-c2ccccc2)n1 | -10% | -7%[59 µM] | 4 | 1% | -3% | -10%
Nc1c(N=Nc2ccc(-c3ccc(N=Nc4cc(S(=O)(=O)O)c5ccccc5c4N)cc3)cc2)cc(S(=O)(=O)O)c2ccccc12 | / | 3.5µM* | / | / | / | /
O=C(O)Cc1sc(Nc2ccccc2)nc1-c1cccs1 | 21µM* | 0%[12.7 µM] | -28 | -26% | -26% | -15%
CCn1c(C(=O)N2CCc3ccccc3C2)cc2sccc21 | -19% | 50µM* | 1 | 20% | -35% | -35%
COc1ccccc1-n1cnc2cc(NCc3ccco3)ccc21 | -2% | 35µM* | -20 | -23% | -60% | ?
CCOc1cc(/C=C(/C#N)C(=O)Nc2ccc(O)cc2)cc(Br)c1O | 38% | 50µM* | -71* | -13% | -37% | -27%
CC1(C)C/C(=N\NC(=S)Nc2ccccc2F)c2cc(O)ccc2O1 | ? | ? | -12 | 7.9µM* | ? | 18µM*
CC(=O)Oc1ccc2c(=O)c(Oc3ccccc3)c(C)oc2c1OC(C)=O | -20% | 3.2µM* | -21 | 38% | -5% | ?
CC1CC(C)CN(C(=O)CCCn2c(=S)[nH]c3ccccc3c2=O)C1 (centres undefined) | -20% | -10%[59 µM] | / | 10% | 4% | -17%
CC(=O)c1cn(CCOc2ccc(F)cc2)c2ccccc12 | -7% | 7%[0.501 µM] | 1 | 40% | 4% | 4%
COc1cccc2sc(N(CCCN(C)C)C(=O)c3sc4ccccc4c3Cl)nc12 | -5% | ? | 2 | -15% | ? | ?
COc1ccc(CNc2cc(-c3ccccc3C)ncn2)c(OC)c1 | / | -2%[0.501 µM] | / | / | / | /
Cc1ccc(CC(=O)NNC(=O)c2ccncc2)cc1C | 12µM* | 4.5µM* | ? | ? | -9% | -36%
Cc1nc2c(C)cccn2c1/C(O)=C1\C(=O)C(=O)N(CCN(C)C)C1c1cccs1 (centres undefined) | -9% | / | 1 | 14% | / | 0%
S=C(Nc1cccnc1)NC1CCCC1 | ? | 16µM* | -7 | -14% | 3% | -24%
O=C(CS(=O)(=O)c1ccc(Cl)cc1)N1CCN(c2ccccc2)CC1 | -1% | / | 1 | / | / | /
CCOC(=O)Cn1nc(-c2ccccc2)c2cnc3ccc(C)cc3c21 | -10% | 56µM* | 4 | 32% | -29% | -30%
Cc1cnc(=O)[nH]c1SCC(=O)c1ccc(F)cc1 | 12µM* | 7.1µM* | -7 | -32% | ? | -23%
SMILES | PLK1 PBD inh | G9a inh | PI5P4Ka inh | HP1b chromo inh | BAZ2B inh | JMJD2A Tudor inh
O=C(/C=C/c1ccco1)N1CCc2ccccc21 | -7% | 40µM* | ? | 7% | / | -18%
CC1=C(C#N)C(=O)NC(=O)/C1=C\c1ccc(-c2cc(C)c(C)cc2[N+](=O)[O-])o1 | 4.7µM* | 10µM* | -65* | ? | 45µM* | 56µM*
CCOC(=O)C1CCN(C(=O)c2cc3ccc4cccnc4c3[nH]2)CC1 | / | -24%[59 µM] | / | 29% | 6%[57.1 µM] | -15%
O=c1c(-c2ccc(Cl)cc2)nc2cnc(N3CCNCC3)nc2n1Cc1ccc(F)cc1 | / | -6%[12.7 µM] | / | / | / | /
CN(C)Cc1ccccc1-c1nc(NCc2cccs2)c2ccccc2n1 | / | 20%[0.501 µM] | / | / | / | /
COc1ccc(OC)c(C2C(C(C)=O)=C(O)C(=O)N2c2ccc(F)cc2)c1 (centres undefined) | -9% | -15%[59 µM] | 3 | 38% | -5% | ?
Fc1cc(F)c(F)c(SCCc2ccncc2)c1F | ? | ? | / | ? | -19% | 28µM*
Cc1ncc(CN2CCCC(C(=O)Nc3ccc(-c4ccco4)cc3)C2)n1C (centres undefined) | -2% | 41% | -6 | ? | -17% | -18%
O=C(Oc1c(Cl)cc(Cl)c2cccnc12)c1cccc([N+](=O)[O-])c1 | -20% | ? | -1 | -18% | 28µM* | ?
CCn1nnc2cc(C(=O)Nc3ccc(C)cc3Br)ccc21 | / | ? | / | 37% | -2% | 2%
CN1C=CC=C/C1=C1/SC(=S)N(Cc2ccccc2)C1=O | -10% | ? | 1 | ? | 40µM* | ?
COc1ccccc1Sc1nc(-c2ccccn2)ncc1OC | 3% | ? | 7 | 37% | 22µM* | 89µM*
O=C(CCN1C(=O)/C(=C/c2ccc(F)cc2)SC1=S)NCCc1cnc[nH]1 | ? | 28µM* | -8 | -25% | 18µM* | ?
COc1ccccc1OCC(=O)N(Cc1cccs1)C1CCS(=O)(=O)C1 (centres undefined) | / | 8%[59 µM] | / | 20% | 6% | -3%
COc1cccc(Cn2c(=O)c(-c3cc(F)cc(F)c3)nc3cnc(N(C)C)nc32)c1 | / | 1%[0.501 µM] | / | / | / | /
CCc1cc(-c2nnn(CCC3COCCO3)c2C(C)(C)O)ccc1-c1cn(CCc2c[nH]c3ccccc23)nn1 (centres undefined) | 3% | / | -1 | / | / | /
CCc1ccc(C(=O)NNC(=S)Nc2ccc(S(N)(=O)=O)cc2)s1 | -16% | 7.9µM* | 2 | 15% | -2% | -2%[11.4 µM]
COc1ccc(C(=O)CSc2nnc(NC(=O)C3CC(=O)N(c4ccccc4C)C3)s2)cc1 (centres undefined) | -7% | 35µM* | ? | 8% | 5% | -11%
O=C(NN=C1CCCC1)c1cc(O)cc(O)c1 | -7% | / | -79* | ? | 79µM* | ?

From PubChem
